The panel holds about 79,000 compounds, 15% with a hit somewhere; the sample as a whole holds those more often. A number with no mark means an inactive call. Calls of active or inactive are those of the source. Rule as the data show it: active = growth inhibition above about 70%; inactive = the rest.
Columns and labels:
[1] = NCI Yeast Anticancer Drug Screen. Data for the rad50 strain (AID 155);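 also: 0% = growth of vehicle-only cultures of the same strain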; details: S. cerevisiae rad50 strain growth inhibition, stronger effect = higher value
In short: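 Relative growth inhibition (compound vs vehicle) was measured in yeast with a defined repair-gene alteration.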

[2] = NCI Yeast Anticancer Drug Screen. Data for the mec2-1 strain (AID 157); details: S. cerevisiae mec2-1 strain, stronger effect = higher value
In short: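 Vehicle-treated cultures served as reference for growth inhibition of compound-exposed mec2-1 yeast.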

[3] = NCI Yeast Anticancer Drug Screen. Data for the sgs1 mgt1 strain (AID 161);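 also: 0% = growth of cultures given vehicle only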; details: S. cerevisiae sgs1 mgt1 strain, stronger effect = higher value
In short: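 Inhibition of yeast growth, normalised to vehicle-treated controls, is reported for a strain bearing genetic alterations in DNA damage repair.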

[4] = NCI Yeast Anticancer Drug Screen. Data for the cln2 rad14 strain (AID 165);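 also: 0% = growth equal to vehicle treated cultures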; details: S. cerevisiae cln2 rad14 strain, stronger effect = higher value
In short: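 Each compound was tested on cln2 rad14 yeast. Inhibition of growth was calculated against vehicle-exposed controls.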

[5] = NCI Yeast Anticancer Drug Screen. Data for the bub3 strain (AID 167); details: S. cerevisiae bub3 mutant strain, stronger effect = higher value
In short: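 Screening used yeast with an engineered genetic alteration affecting cell cycle control. Compound-exposed cultures were compared with vehicle cultures, and reduced growth was taken as inhibition.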

[6] = NCI Yeast Anticancer Drug Screen. Data for the mlh1 rad18 strain (AID 175); details: S. cerevisiae mlh1 rad18 strain growth inhibition, stronger effect = higher value
In short: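 Vehicle-treated cultures served as the reference for growth inhibition in a yeast strain carrying DNA damage repair alterations exposed to each compound.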

[7] = at 5.0 µM (retest, dose inferred, filed as 0.5)
[8] = at 50.0 µM (retest, dose inferred, filed as 5.0)

Structure (SMILES) | growth inhibition [1, 7] | growth inhibition [1, 8] | growth inhibition ([1]; at 50.0 µM) | growth inhibition [2, 7] | growth inhibition [2, 8] | growth inhibition ([2]; at 50.0 µM) | growth inhibition [3, 7] | growth inhibition [3, 8] | growth inhibition ([3]; at 50.0 µM) | growth inhibition [4, 7] | growth inhibition [4, 8] | growth inhibition ([4]; at 50.0 µM) | growth inhibition [5, 7] | growth inhibition [5, 8] | growth inhibition ([5]; at 50.0 µM) | growth inhibition [6, 7] | growth inhibition [6, 8] | growth inhibition ([6]; at 50.0 µM)
COc1ccc2c(c1)N=C(N)n1c(nc3ccccc31)S2 | -1% | 51% | 60.6% | -6% | 42% | 54.6% | -10% | 83% (active) | 74.3% (active) | -33% | 34% | 36.1% | -37% | 36% | 69.7% | -14% | 57% | 56.8%
CCOC(=O)C1(C#N)C(=O)CSC1=Nc1ccccc1Cl (stereo not drawn) | -7% | -14% | -5.95% | -16% | -11% | -8.75% | -4% | -2% | 25% | 13% | 17% | -9.95% | -14% | -10% | 18.4% | -33% | -54% | -3.4%
CCCCCN=Cc1c(O)c(O)c(C(C)C)c2cc(C)c(-c3c(C)cc4c(C(C)C)c(O)c(O)c(C=NCCCCC)c4c3O)c(O)c12 | 2% | 43% | 14.8% | -44% | 17% | 62.9% | 2% | 50% | 71.8% (active) | 1% | 11% | 20.4% | -2% | 40% | 30% | 1% | 25% | 68.5%
CCC(C)Sc1nc2c([nH]1)c(=S)n(C)c(=O)n2C (stereo not drawn) | 9% | 39% | 87.7% (active) | 20% | 52% | 96% (active) | 5% | -19% | 96.7% (active) | -3% | 17% | 23.9% | 16% | 49% | 95.7% (active) | 1% | 24% | 95.2% (active)
CC(=O)OC1CC2Cc3ccccc3C3(O)COC213 (stereo not drawn) | -1% | 48% | 49.2% | 6% | 75% (active) | 45.4% | 6% | 76% (active) | 76.7% (active) | 3% | 17% | 14.1% | -7% | 59% | 59% | -2% | 83% (active) | 31.1%
CCC(=O)NC1=C(Cl)C(=O)c2ccccc2C1=O | 99% (active) | 99% (active) | 99.2% (active) | 100% (active) | 99% (active) | 98.2% (active) | 100% (active) | 100% (active) | 98.2% (active) | 99% (active) | 100% (active) | 86.2% (active) | 99% (active) | 99% (active) | 98.9% (active) | 99% (active) | 99% (active) | 98.5% (active)
CN(C)Cc1ccc2c(c1)c1c(n2Cc2ccccc2)CCCC1 | -2% | 94% (active) | 84.3% (active) | -7% | 84% (active) | 70.2% (active) | -4% | 20% | 90.4% (active) | -5% | 96% (active) | 86.7% (active) | -8% | 96% (active) | 97.9% (active) | 3% | 97% (active) | 97.7% (active)
COc1ccnc2c1C(=O)c1nc3ccccc3c3ccnc-2c13 | 14% | 89% (active) | 81.2% (active) | -9% | 83% (active) | 79.8% (active) | 9% | 83% (active) | 81.5% (active) | 2% | 88% (active) | 80.8% (active) | -15% | 86% (active) | 81% (active) | 23% | 92% (active) | -21.9%
CC(=O)NC1=C(Cl)C(=O)c2ccccc2C1=O | 91% (active) | 99% (active) | 99.5% (active) | 93% (active) | 99% (active) | 99.5% (active) | 70% (active) | 100% (active) | 99.7% (active) | 21% | 99% (active) | 98.8% (active) | 96% (active) | 99% (active) | 99.4% (active) | 96% (active) | 99% (active) | 99.5% (active)
CN(C)c1ccc(/C=C(/C#N)c2ccc(Cl)cc2)cc1 | -16% | -18% | 3.45% | 0% | 8% | 13.2% | 3% | 15% | -10.3% | 27% | -6% | 64.4% | 6% | -25% | 7% | -17% | -18% | 5.5%
CN1CCS(=O)(=O)C1=O | 3% | 87% (active) | 90.3% (active) | 2% | 93% (active) | 95.8% (active) | 1% | 75% (active) | 42.8% | 10% | 54% | 86.3% (active) | 5% | 94% (active) | 98% (active) | 1% | 63% | 93.2% (active)
CCCC(Sc1ccccc1)c1ccccc1NC(C)=O (stereo not drawn) | 1% | 31% | 85.5% (active) | 0% | 8% | 58.9% | 1% | 26% | 89.9% (active) | 6% | 33% | 37% | 6% | 41% | 45.6% | 2% | 15% | 67.5%
O=C(OCc1ccccc1CN1CCOCC1)c1cccc(Br)c1 | 2% | 32% | 43.5% | -4% | 3% | 9.4% | -4% | 82% (active) | 82.8% (active) | -5% | -3% | -4.15% | 2% | 42% | 52.2% | 21% | 40% | 6.65%
CCCCCC(C)(C)N=C=S | 3% | 0% | 7% | -1% | 2% | -1.65% | -1% | -3% | -1.85% | 5% | 1% | 10.3% | 1% | 0% | 8.3% | -5% | 1% | -5.6%
CCCCCCCCCCCCCCCC[N+](C)(C)CCl | 99% (active) | 100% (active) | 85.6% (active) | 99% (active) | 100% (active) | 89.7% (active) | 99% (active) | 100% (active) | 82.2% (active) | 99% (active) | 99% (active) | 89% (active) | 99% (active) | 100% (active) | 87.3% (active) | 99% (active) | 100% (active) | 80.1% (active)
CCN(C(=O)C(F)(F)F)c1ccc2c(c1)C(=O)c1ccccc1-2 | 0% | 34% | 26.1% | 1% | 12% | -2.65% | -4% | 87% (active) | 42.6% | 0% | 20% | -18.2% | 38% | 70% (active) | 84% (active) | -1% | 60% | 10%
O=Cc1c(Cn2ccnc2)c2cc([N+](=O)[O-])ccc2n1Cc1ccccc1 | 5% | 49% | 62.5% | 4% | 39% | 13.7% | 6% | 48% | 57.2% | -2% | -17% | 22.9% | -3% | -1% | 3.8% | 8% | 64% | 68.5%
COc1cc2c(cc1C(C)C)CCC1C(C)(C#N)CCCC21C (stereo not drawn) | -6% | -21% | 34.4% | 3% | -11% | 46.5% | -11% | -29% | 47.5% | 1% | -22% | 80.1% (active) | 0% | -10% | 45.1% | -3% | -29% | 88.8% (active)
CCC(C)OC(=O)Nc1cccc(Cl)c1 (stereo not drawn) | 12% | 61% | 83.4% (active) | -7% | 1% | 23.9% | 4% | 14% | 79.5% (active) | 6% | -16% | 14.8% | -19% | -8% | 1.4% | 5% | 29% | 78.8% (active)
CC(C)(C)C(=O)CC(=O)C(F)(F)C(F)(F)C(F)(F)F.CC(C)(C)C(=O)CC(=O)C(F)(F)C(F)(F)C(F)(F)F.CC(C)(C)C(=O)CC(=O)C(F)(F)C(F)(F)C(F)(F)F.[Er] | 92% (active) | 28% | 92.5% (active) | 65% | 9% | 91% (active) | 43% | 38% | 91.2% (active) | 40% | 38% | 88.8% (active) | 40% | 34% | 91.2% (active) | 90% (active) | 26% | 65.8%
COC(=O)[C@@H](O)[C@]1(C(=O)OC)C2O[C@@H](OC)[C@@H]1CCCCCC[C@H]2O | 21% | 11% | -2.05% | 10% | 11% | 0.45% | 10% | 17% | -6.85% | 17% | 29% | 2.1% | 18% | 13% | 8.85% | 19% | 12% | -1.95%
O=[N+]([O-])c1ccc(SC(=S)N2CCCCC2)c([N+](=O)[O-])c1 | 21% | 98% (active) | 98.4% (active) | 16% | 98% (active) | 99% (active) | 15% | 99% (active) | 99.2% (active) | 0% | 92% (active) | 98.4% (active) | 10% | 98% (active) | 98.8% (active) | 21% | 98% (active) | 98.9% (active)
CCCCCCCCNc1ccc(Cl)cc1 | 46% | 96% (active) | 91.8% (active) | 26% | 98% (active) | 93% (active) | 49% | 97% (active) | 98.2% (active) | 25% | 94% (active) | 81.2% (active) | 8% | 97% (active) | 74.1% (active) | 40% | 97% (active) | 98% (active)
O=C(Oc1cc(Cl)c(Cl)cc1Cl)c1ccco1 | 0% | -1% | -1.8% | 4% | 5% | -5.4% | 0% | -3% | 23.9% | 3% | -5% | -10.2% | 30% | 18% | 84.8% (active) | 1% | -4% | -0.9%
COC(=O)c1ccc(C)cc1C1CN=NC12Cc1cc(C)ccc1C2=O (stereo not drawn) | 10% | 50% | 5.35% | 8% | 44% | 19.6% | 5% | 67% | 68.6% | 6% | 44% | 37.2% | 6% | 73% (active) | 46.1% | 13% | 65% | 65%
CSC(=S)N/N=C(/C)CC(C)C | 25% | 94% (active) | 57.1% | 14% | 94% (active) | 93% (active) | 10% | 92% (active) | 45.8% | -5% | 88% (active) | 66.8% | 24% | 95% (active) | 95.8% (active) | 16% | 95% (active) | 54%

From PubChem BioAssay (NCI)
